# About 14,000 (4.5%) of roughly 310,000 compounds showed an effect of 50% or more. Effects have a minus sign here. For the sample, strong results were picked, then their nearest neighbours and some compounds at random.
# Target: human ether-à-go-go-related gene (hERG) potassium channel (human, UniProt Q12809)
# Assay: primary screen, population patch clamp on CHO cells stably expressing hERG; higher = less effect of the substance
# 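Note: peak tail current of the secondary pulse compared with the same well before compound.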
# Sequence of human ether-à-go-go-related gene (hERG) potassium channel (Q12809 whole entry, looked up): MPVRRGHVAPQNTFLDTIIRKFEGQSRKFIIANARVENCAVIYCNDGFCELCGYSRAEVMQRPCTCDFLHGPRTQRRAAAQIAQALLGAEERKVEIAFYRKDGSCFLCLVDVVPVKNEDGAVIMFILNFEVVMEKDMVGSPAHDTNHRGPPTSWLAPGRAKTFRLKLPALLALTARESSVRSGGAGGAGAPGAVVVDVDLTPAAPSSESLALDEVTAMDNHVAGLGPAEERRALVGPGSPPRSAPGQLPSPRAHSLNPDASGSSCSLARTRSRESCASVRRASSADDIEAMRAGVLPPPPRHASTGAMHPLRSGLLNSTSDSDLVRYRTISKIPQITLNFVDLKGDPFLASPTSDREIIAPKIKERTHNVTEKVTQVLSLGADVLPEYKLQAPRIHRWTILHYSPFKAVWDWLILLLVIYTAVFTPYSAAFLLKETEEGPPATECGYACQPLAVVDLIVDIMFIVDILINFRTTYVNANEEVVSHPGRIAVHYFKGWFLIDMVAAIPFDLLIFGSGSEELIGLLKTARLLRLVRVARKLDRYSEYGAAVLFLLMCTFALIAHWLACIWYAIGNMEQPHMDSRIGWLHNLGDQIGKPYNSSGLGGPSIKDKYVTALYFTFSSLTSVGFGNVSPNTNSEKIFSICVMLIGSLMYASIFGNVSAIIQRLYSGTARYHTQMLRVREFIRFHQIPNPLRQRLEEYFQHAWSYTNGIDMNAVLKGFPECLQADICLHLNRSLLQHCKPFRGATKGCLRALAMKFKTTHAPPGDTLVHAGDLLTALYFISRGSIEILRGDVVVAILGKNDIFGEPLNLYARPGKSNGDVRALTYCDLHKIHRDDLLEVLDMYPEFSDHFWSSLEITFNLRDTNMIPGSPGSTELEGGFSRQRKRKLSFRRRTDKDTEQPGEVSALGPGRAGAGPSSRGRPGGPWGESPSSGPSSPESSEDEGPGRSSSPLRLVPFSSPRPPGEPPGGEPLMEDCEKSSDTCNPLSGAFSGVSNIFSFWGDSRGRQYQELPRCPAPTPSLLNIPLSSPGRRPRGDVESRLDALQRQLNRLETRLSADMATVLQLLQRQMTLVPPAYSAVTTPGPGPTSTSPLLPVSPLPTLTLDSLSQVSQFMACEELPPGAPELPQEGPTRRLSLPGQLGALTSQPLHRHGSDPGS
row,SMILES,"hERG current change (%, negative = inhibition) at 10uM [%]"
1,COc1ccc(-c2nn(C)c(=O)c3ccccc23)cc1CNC(=O)NC1CCCCC1,-26.5
2,O=C1CC2(CCN(C(=O)c3cccc(Br)c3)CC2)Oc2ccccc21,-85.5
3,O=C(CNC(=O)c1ccc2c(c1)OCCO2)N/N=C/c1ccc(Cl)cc1,14.1
4,Cc1cc(-c2ccccc2)n(-c2cc(N/N=C/c3ccccc3O)ncn2)n1,-10.5
5,O=C(c1ccc2nsnc2c1)N1CCN(c2ccc([N+](=O)[O-])cc2)CC1,-75.5
6,COc1ccc(N2CCN(C(=O)c3cccn4c(=O)c5ccccc5nc34)CC2)cc1,-60.1
7,O=C1N(CN2C(=O)C3(OCCO3)c3ccccc32)c2ccccc2C12OCCO2,17.1
8,O=C(C(Cc1ccccc1)n1cccc1)N1CCCCC1 (centres unmarked),2.03
9,O=C(NCCC1=CCCCC1)c1ccc(-n2cncn2)c([N+](=O)[O-])c1,-22.5
10,CC(C)c1ccc(CN2CCN(C(=O)CSc3nnnn3C3CC3)CC2)cc1,-28.1
11,CC1CCCN(C(=O)CSc2nnc(-c3ccncc3)n2C)C1 (centres unmarked),45.9
12,Cc1cc(NN)nc(NS(=O)(=O)c2ccccc2)n1,25.7
13,N#C/C(C(=O)NCc1ccccc1)=C1/N=C(NC(=O)c2ccco2)c2ccccc21,10.3
14,CCc1nn(CCCC(=O)NCc2cc(Br)ccc2OC)c(=O)c2cc3occc3n12,-2.73
15,O=C(OCC(=O)N1CCc2ccccc2C1)c1ccc(Cl)c([N+](=O)[O-])c1,-20.7
16,O=C(CCCN1C(=O)CCC1=O)Nc1ccc(Cl)c(C(F)(F)F)c1,-18.8
17,O=C(Cc1cccs1)Nc1nnc(SCC(=O)NC2CCCCC2)s1,7.84
18,Cc1ccc(C(=O)N2CCN(c3cc4c(cc3[N+](=O)[O-])n(C)c(=O)n4C)CC2)cc1,-66.6
19,Cc1cccc(S(=O)(=O)N2CCN(Cc3ccc4c(c3)OCO4)CC2)c1,-35.2
20,CC1CCN(Cc2c(C(=O)N3CCc4ccccc4C3)nc3ccc(Cl)cn23)CC1,-31.7
21,COc1cc(NC(=O)COC(=O)Cc2ccc(-c3ccccc3)cc2)cc(OC)c1,3.6
22,N/C(=N\OC(=O)CCc1ccccc1)c1cccc(Br)c1,1.33

row,SMILES,"hERG current change (%, negative = inhibition) at 10uM [%]"
1,CC(=O)N1c2ccc(S(=O)(=O)NCCc3ccc(S(N)(=O)=O)cc3)cc2CC1C (centres unmarked),13
2,CC(=NCc1cccnc1)c1c(O)n(-c2ccc(C)cc2)c(=O)[nH]c1=O,-8.92
3,O=C(Nc1ccccc1Oc1cccnc1)C1CCCN(Cc2ccc(F)cc2)C1 (centres unmarked),-36.2
4,CCOC(=O)c1c(-c2ccccc2)oc2cc(CN(C)C)c(O)c(CN(C)C)c12,-41.5
5,O=C(COc1ccc(-n2cnnn2)cc1)NCCc1ccc(F)cc1,-51.5
6,CCOC(=O)C1=C(COC(=O)CC(C)c2ccccc2)NC(=O)NC1C (centres unmarked),-17.8
7,Cl.N=C(c1cccc([N+](=O)[O-])c1)N1CCCCCC1,2.26
8,CCCc1ncc(CN2CCCC(C(=O)Nc3ccc(-c4cccc(OC)c4)cc3)C2)cn1 (centres unmarked),-39.7
9,CSc1nnc([C@@H](N)Cc2c[nH]c3ccccc23)o1.Cl,30.1
10,CC(=O)c1ccc(Sc2nnc(C)s2)c([N+](=O)[O-])c1,1.07
11,CCOC(=O)N1CCN(CC(=O)Nc2cc3c(cc2C(C)=O)OCO3)CC1,-1.3
12,c1csc(-c2nc(NCCCN3CCOCC3)c3ccccc3n2)c1,-50.7
13,CCc1ccccc1OCC(=O)OCC(=O)Nc1cc(C)on1,-2.74
14,CCOC(=O)C1CCN(C(=O)C2CCC(=O)N(CC3CCCCC3)C2)CC1 (centres unmarked),0.313
15,Cc1ccc(CSc2nc3ccccc3c(=O)n2Cc2ccco2)cc1,8.42
16,CSc1nc2ccccc2n1Cc1cccc([N+](=O)[O-])c1,-44.8
17,O=C(CCN1CCN(CCO)CC1)Nc1cccc(Br)c1,-19
18,COc1ccc(Cn2c(=S)[nH]c3cc(OC)c(OC)cc3c2=O)cc1,20.4
19,Cc1ccc(C)c(N2CCN(C(=O)Cn3c(=O)[nH]c4ccsc4c3=O)CC2)c1,-4.12
20,Cl.OC(c1ccccc1)(c1ccc(F)cc1)C(c1ccccc1)N1CCOCC1 (centres unmarked),16.8
21,COc1cc(/C=C(\C#N)c2nn(CCO)c(N)c2C#N)cc(OC)c1OC,12.5
22,Cc1cccc2cc(CN(CCc3ccccc3)C(=O)N3CCOCC3)c3nnnn3c12,12.5

# From PMC4336329 (PLoS ONE, 2015)
